Assay outcomes from PubChem BioAssay.
Most compounds without a hit are left out; they make up all but 3.8% or so of the library.
MBNL1 CUG block – blocks human MBNL1 binding to CUG repeat RNA. TR-FRET MBNL1-His/biotin-(CUG)12 binding, 665/545 ratio. Potency, µM (titrated, usually from 57.5 µM), for inactives: at the highest dose activity change, negative = inhibition, hits mostly inhibitors. hit rate 0.036% among 280,000. AID 2675; active = well fitted inhibition curve with a large enough effect in the signal ratio, with a control signal flat, not every such curve was filed as active; inconclusive = small, poorly fitted or top-dose-only effect, or effect the other way, or a change in a side signal; inactive = no such curve, though single readings can be large or run the other way; the % refers to the signal ratio; note: potency is the fitted concentration of half-maximal effect; % is set by controls: 0 for no effect and ±100 for the full control effect
Target sequence (Q9NR56 whole entry, looked up): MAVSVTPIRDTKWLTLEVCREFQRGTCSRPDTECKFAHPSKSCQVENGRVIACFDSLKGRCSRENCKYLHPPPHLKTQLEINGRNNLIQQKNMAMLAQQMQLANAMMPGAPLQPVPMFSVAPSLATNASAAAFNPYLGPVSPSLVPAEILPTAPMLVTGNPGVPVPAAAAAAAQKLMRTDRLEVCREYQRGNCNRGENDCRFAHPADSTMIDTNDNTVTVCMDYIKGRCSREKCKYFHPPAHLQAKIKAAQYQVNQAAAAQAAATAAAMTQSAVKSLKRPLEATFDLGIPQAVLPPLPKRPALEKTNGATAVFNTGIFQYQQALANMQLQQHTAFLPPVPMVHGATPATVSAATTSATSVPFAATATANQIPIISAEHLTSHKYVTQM
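TR-FRET between His-tagged MBNL1 and biotin-(CUG)12 RNA, detected with Tb anti-His antibody (0.055 ng/ul) and streptavidin-XL665 (5 nM), 60 min at room temperature. Compounds titrated 92 nM to 58 uM; 665/545 nm ratio normalized to buffer and complex controls.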
PLK1 PBD block – PLK1 (human) polo-box domain binding inhibition | Potency, µM, inactives show max response, negative = inhibition, usual class: inhibitors | AID 720504 | hit rate 2.8% among 360,000 | Plk1 PBD binding of FITC phosphopeptide, fluorescence polarization; note: potency is the fitted concentration of half-maximal effect; series mostly up to about 57 µM; % is set by controls: 0 for no effect and ±100 for the full control effect; nearly all actives have a fitted effect of over 65% in size
CBFb-RUNX1 inh – blocks binding between human CBF-beta and RUNX1 | AlphaScreen CBFb-His/RUNX1-biotin binding, biochemical | Potency, µM (series often up to 59.8 µM), for the others: top-dose activity, negative = inhibition, hits mostly inhibitors | 230,000 tested, under 10 active | Q01196+Q13951; note: % of control where 0% means no effect
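Proteins preincubated together for 20 min at RT before compound addition; 15 min later, nickel and streptavidin beads were added and left 90 min prior to AlphaScreen measurement.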
hERG WT inh – inhibitors of human wildtype KCNH2 potassium channel; Q12809; U2OS, BacMam KCNH2, thallium flux FluxOr; active compounds read low; activity change, % at 1.84 µM; hit rate 0.37% among 340,000; AID 720551;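 active = maximum activity change below -70%; inconclusive = maximum activity change between -70% and -50%; inactive = maximum activity change above -50%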; note: % is set by controls: 0 for no effect and ±100 for the full control effect
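U2OS cells transduced with wild-type KCNH2 virus are loaded with FluxOr dye for 45 min, and thallium flux is measured in kinetic reads before and after stimulation buffer. Rate constants are normalized to DMSO controls.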
VDR inhibitor – inhibitors of human vitamin D receptor | VDR-SRC2-3 peptide fluorescence polarization, 2 h | Potency, µM, for the others: max response, negative = inhibition, most hits filed as inhibitors | hit rate 0.93% among 400,000 | AID 504847; note: potency is the fitted concentration of half-maximal effect; % is set by controls: 0 for no effect and ±100 for the full control effect
Target sequence (P11473 whole entry, looked up): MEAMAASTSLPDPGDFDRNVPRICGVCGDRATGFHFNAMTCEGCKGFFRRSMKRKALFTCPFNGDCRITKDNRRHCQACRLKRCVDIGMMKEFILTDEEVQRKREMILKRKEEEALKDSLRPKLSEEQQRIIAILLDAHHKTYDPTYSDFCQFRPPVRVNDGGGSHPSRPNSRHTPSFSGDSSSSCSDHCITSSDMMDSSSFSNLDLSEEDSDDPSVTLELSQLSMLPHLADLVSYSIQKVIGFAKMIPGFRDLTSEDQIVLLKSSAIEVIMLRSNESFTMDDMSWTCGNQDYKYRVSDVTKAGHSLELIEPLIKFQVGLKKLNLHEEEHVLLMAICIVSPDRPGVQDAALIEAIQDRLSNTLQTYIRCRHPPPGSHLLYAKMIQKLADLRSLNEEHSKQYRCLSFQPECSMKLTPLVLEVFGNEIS
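After 23 nl compound addition and a short centrifugation, plates sat for 2 hours at ambient temperature; polarization of fluorescence then indicated loss of VDR binding to peptide SRC2-3.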
KCNH2 3.1 inh – blocks the human KCNH2 3.1 channel isoform; U2OS KCNH2 3.1, thallium flux FluxOr; active compounds read low; activity change, % (tested at about 1.8 µM); hit rate 0.95% among 340,000; AID 720553;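 active = maximum activity change below -70%; inconclusive = maximum activity change from -70% to -50%; inactive = maximum activity change above -50%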;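 note: thallium influx rate constant from kinetic fluorescence after stimulation buffer; % is set by controls: 0 for no effect and ±100 for the full control effect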
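Thallium flux read-out: FluxOr dye with Red40 quencher in HBSS/HEPES, 45 min at RT. Rate constants from kinetic reads were normalized to positive and negative DMSO controls. Cells: U2OS virally expressing the 3.1 isoform.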
TbPYK confirm – Trypanosoma brucei pyruvate kinase inhibition, cherry-pick confirmation | Potency, µM (series often up to 76.9 µM), without a hit: at the top dose activity change, negative = inhibition, actives largely listed as inhibitors | recombinant TbPYK, Kinase-Glo ATP luminescence | shares compounds with PLK1 PBD block | hit rate 67% among 890 | AID 720569; note: potency is the fitted concentration of half-maximal effect; % is set by controls: 0 for no effect and ±100 for the full control effect; nearly all actives have a fitted effect of over 70% in size
TbPYK orthogonal – inhibits T. brucei pyruvate kinase in orthogonal ADP-Glo assay. hit rate 62% among 890. shares compounds with PLK1 PBD block. AID 720584. Potency, µM (top dose mostly 76.9 µM), inactives show top-dose activity change, negative = inhibition, actives largely listed as inhibitors. recombinant TbPYK, ADP-Glo luminescence, 60 min; note: potency is the fitted concentration of half-maximal effect; % is set by controls: 0 for no effect and ±100 for the full control effect; nearly all actives have a fitted effect of over 75% in size
Active calls of the source: *; ? = inconclusive; · = not tested or not shown; [ ] = dose if it differs, or a comment. Unless noted, calls come from the whole dose curve; as a rule, active = well fitted curve in the direction sought with a large enough effect; inconclusive = small, poorly fitted or top-dose-only effect, or another doubt; inactive = no such curve, though single readings can be large; an effect the other way counts as inactive or inconclusive.

SMILES | MBNL1 CUG block | PLK1 PBD block | CBFb-RUNX1 inh | hERG WT inh | VDR inhibitor | KCNH2 3.1 inh | TbPYK confirm | TbPYK orthogonal
NC(=O)NCCC[C@H](N)C(=O)O | · | · | 4%[21.7 µM] | · | -6% | · | · | ·
O=C(N/N=C/c1ccc(N2CCCCC2)o1)c1ccccc1 | ? | ? | -1% | -2 | 22µM* | -10 | 32µM* | 32µM*
Cc1ccc(-c2ccnc(=S)[nH]2)cc1 | 23% | ? | 4% | 2 | -20% | 7 | · | ·
CC1(C)Cc2c(C#N)c(SCC(=O)c3ccccc3)nc(N3CCOCC3)c2CO1 | ? | -21% | 5% | 1 | ? | -1 | 10µM* | 11µM*
S=C(c1ccc(Br)cc1)N1CCN(Cc2ccccc2)CC1 | 5% | 6.7µM* | -1% | 1 | ? | 8 | 1.3µM* | 8.9µM*
Cc1cc(=O)c2c(o1)C(=O)c1occc1C2=O | · | ? | · | -9 | ? | -1 | 2.5µM* | ?
Cc1noc(NS(=O)(=O)c2ccc(NC(=O)CSc3nc4c(cc3C#N)CCC4)cc2)c1C | -5% | ? | -1% | -8 | 2% | 12 | ? | 32µM*
CC(C)(C)c1ccc(C(=O)N/C(=C\c2ccco2)C(=O)Nc2ccccc2C(=O)O)cc1 | 1% | -19% | · | 0 | -17% | 2 | ? | -26%
COc1ccc(-c2nnc(SCCC(=O)O)n2-c2ccccc2)cc1 | -5% | -2% | 8% | -20 | 2% | -2 | 7.9µM* | 5µM*
CC(C)CN(C(=O)CN1CCN(c2ccc(O)cc2)CC1)c1c(N)n(CC(C)C)c(=O)[nH]c1=O | 13% | -11% | -6% | -3 | -9% | 6 | ? | ?
COc1cc(C2CC(=O)N3CN(c4ccccc4C)CSC3=C2C#N)cc(OC)c1OC (stereo unspecified) | 7% | · | -1% | · | · | · | · | ·
Nc1ccc(-c2nc3ccccc3o2)cc1 | -12% | 7% | · | -7 | -3% | 10 | · | ·
O=C(c1ccc2c(c1)N(Cc1ccccc1)C(=O)c1ccccc1S2=O)N1CCC(Cc2ccccc2)CC1 (stereo unspecified) | · | · | · | · | -15% | · | · | ·
CCC1Cc2cc(O)ccc2C2=C1c1ccc(O)cc1CC2CC (stereo unspecified) | · | · | -8% | · | ? | · | · | ·
CN(C)c1cccc2c(C=C(C#N)C#N)ccc(N(C)C)c12 | ? | -9% | 4% | 0 | -13% | -10 | ? | ?
CCc1c(C)sc(NC(=O)c2cc(C3CC3)on2)c1C#N | 4% | ? | 4% | -3 | -11% | 1 | · | ·
CN1CCN(C(=S)c2ccc(Br)cc2)CC1 | -19% | 4.2µM* | -2% | 6 | ? | -5 | 7.1µM* | 7.9µM*
CC(C)CCNC(=O)NC(=O)CSc1ccc(S(=O)(=O)N2CCOCC2)cn1 | · | ? | · | -3 | 18% | 2 | 16µM* | 14µM*
COc1ccc(CCNC(=O)CCc2c(C)nc3cc(-c4ccccc4OC)nn3c2C)c(OC)c1 | · | · | · | · | 1% | · | · | ·
CN(C)c1ccc(C(=S)N2CCN(Cc3ccccc3)CC2)cc1 | -2% | 4.2µM* | ? | -2 | 50µM* | -2 | 5µM* | 4.5µM*
COc1cc(CN2CC(=O)N(c3ccccc3Cl)C2=S)cc(OC)c1OC | -2% | -15% | · | -8 | 4% | -11 | · | ·
O=C(/C(=N\O)n1cncn1)c1ccc(Cl)cc1Cl | -9% | 2% | -4% | -8 | 11% | 1 | · | ·
O=C(O)c1ccc2c(c1)C(=O)/C(=C/c1ccccc1)C2=O | ? | 2.4µM* | -30% | -1 | ? | -16 | 16µM* | 35µM*
Cc1nn(C)cc1-c1n[nH]c(=S)n1-c1ccc(Cl)cc1 | -17%[11.5 µM] | -11% | 8% | -2 | -20% | -15 | · | ·
C#CCNC(=O)c1ccc(OCc2ccccc2)cc1Cl | -2% | -3% | 9% | 1 | -3% | 0 | · | ·
SMILES | MBNL1 CUG block | PLK1 PBD block | CBFb-RUNX1 inh | hERG WT inh | VDR inhibitor | KCNH2 3.1 inh | TbPYK confirm | TbPYK orthogonal
Cc1ccc(N=c2ssnc2Cl)cc1 | 4% | 1.7µM* | -20% | -2 | 28µM* | 0 | 6.3µM* | 8.9µM*
COc1cc(NC(=O)c2ccc(COc3ccccc3Br)o2)cc(OC)c1OC | 1% | -6% | 10% | 2 | -2% | 11 | · | ·
C=C(CN(C)C)C(=O)c1cc(C)ccc1C | · | 2.7µM* | · | -27 | 45µM* | -7 | 5.6µM* | 16µM*
COc1ccc2c(c1)c1c(c(=O)n(-c3ccc(OC)c(OC)c3)c(=O)n1Cc1ccccc1C)n2C | · | · | · | · | 11% | · | · | ·
COc1ccc(C=C2CCc3ccccc3C2=O)cc1 | · | 4% | · | · | · | · | 25µM* | 12%
COc1cc(C(=O)NC2CC(=O)N(c3cccc(F)c3)C2)cc(OC)c1OC (stereo unspecified) | · | · | · | · | 7% | · | · | ·
Oc1ccc(/C=N/N=C/c2ccc(O)c(O)c2)cc1O | ? | -16% | · | -1 | -7% | 9 | · | ·
CCN(CCCNC(=O)CSc1cc(=O)n(C)c2cc(Cl)ccc12)c1ccccc1 | · | · | · | · | -9% | · | · | ·
COc1cc(/C=N/N2CCN(Cc3ccc(C)cc3)CC2)cc(OC)c1O | 0% | -5% | · | -1 | -23% | 7 | 22µM* | 28µM*
CCOC(=O)C1C(=O)CC(C)(O)C(C(=O)OCC)C1c1ccc(Br)o1 (stereo unspecified) | -10% | -7% | 9% | 11 | 0% | 2 | ? | -26%
Cc1nnc(N=c2ssnc2Cl)o1 | · | 1.7µM* | · | 2 | ? | -21 | 4.5µM* | 5µM*
c1cncc(-c2noc(-c3ccco3)n2)c1 | -7% | 0% | -15% | -9 | 6% | 13 | · | ·
Cc1cccc(NC(=O)c2ccccc2[N+](=O)[O-])n1 | ? | -5% | -1% | -26 | 8% | -14 | · | ·
Oc1ccc(/C=N/N2CCCCC2)c(O)c1O | 8% | 11µM* | · | -11 | ? | 1 | 32µM* | 35µM*
CCCN(C(=O)Cn1c(=O)oc2cc(Cl)ccc21)c1ccc(C(C)C)cc1 | · | · | · | · | 0% | · | · | ·
CCOc1ccccc1N1C(=O)CC(Sc2n[nH]c(-c3ccccc3)n2)C1=O (stereo unspecified) | 3% | 7.5µM* | -5% | -8 | -11% | -18 | 7.1µM* | 13µM*
Cc1cc(C)cc(N2C(=O)C=CC2=O)c1 | · | 3µM* | · | 19 | 40µM* | -18 | 10µM* | 14µM*
Cc1nn(C)c(Sc2ccccc2N)c1[N+](=O)[O-] | 21% | 13µM* | -6% | · | ? | 32 | 13µM* | 13µM*
N#CC1=C2SCN(Cc3ccccc3)CN2C(=O)CC1c1ccccc1F (stereo unspecified) | 3% | 17µM* | -2% | -6 | 50µM* | 4 | 1.8µM* | 1.6µM*
CC(C)Sc1nc(N2CCOCC2)c2c(c1C#N)CC(C)(C)N(C)C2 | 2% | 2.7µM* | -4% | 18 | ? | 0 | -11% | -6%
